IL1B secr inh = inflammasome signaling inhibition, IL-1 beta readout; THP-1 LPS/ATP IL-1B secretion, AlphaLISA, 16 h; active compounds read low; activity change, % at 57.5 µM; 4.7% of 360,000 active; AID 743279; in the data active means activity change below about -50%; inconclusive means mostly about -30% to -49%; further: on the % scale 0 is the no-effect control and ±100 the full control effect
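Secreted IL-1B measured by AlphaLISA bead assay after 16 h compound exposure of THP-1 cells; compounds (final up to 57.5 uM) added 1 h before LPS (250 ng/mL) and ATP (1.25 mM) stimulation; lower signal means less secretion.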
Integrin act MD = activates integrin-mediated alleviation for muscular dystrophy; 0.064% of 350,000 active; Potency, µM (highest dose often 38.3 µM), for the others: at the highest dose activation, actives largely listed as activators; alpha7betagal myoblasts, beta-gal FDG fluorescence, 48 h;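 further: potency means the concentration at half of the fitted maximal effect; 100% = response of the positive control SU9516; nearly all actives have a fitted effect of over 60% in size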
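alpha7betagal+/- myoblasts (passage 13, 250/well) treated 48 h at 37C with compounds at 1:260 dilution of DMSO stock. Lysed, then beta-galactosidase activity read as FDG fluorescence (ex 480/em 540) after 30 min, with pre-read for autofluorescence.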
D3 ag = activates the human D3 dopamine receptor; D3R DiscoveRx beta-arrestin cells, luminescence, 90 min; max activation, %; 0.58% of 410,000 active; in the data active means max activation above about 30%; further: 0% is about no effect
Target sequence (P35462 whole entry, looked up): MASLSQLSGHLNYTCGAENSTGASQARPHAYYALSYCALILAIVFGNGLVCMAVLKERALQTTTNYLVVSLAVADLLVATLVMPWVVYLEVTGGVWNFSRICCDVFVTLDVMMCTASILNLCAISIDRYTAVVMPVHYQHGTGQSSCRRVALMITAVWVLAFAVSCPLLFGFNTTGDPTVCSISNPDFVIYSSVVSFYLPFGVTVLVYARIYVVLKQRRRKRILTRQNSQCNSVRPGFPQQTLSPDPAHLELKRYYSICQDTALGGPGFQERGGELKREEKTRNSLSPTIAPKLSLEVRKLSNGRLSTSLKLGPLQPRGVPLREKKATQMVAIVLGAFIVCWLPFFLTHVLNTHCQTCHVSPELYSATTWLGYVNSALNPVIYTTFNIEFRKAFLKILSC
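Agonist mode: compounds and dopamine controls were applied to plated cells for 90 min at 37 degrees C after an overnight attachment at 1500 cells/well. Luminescent read-out followed 30 - 60 minutes at room temperature with DiscoveRx detection reagent.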
ATXN2 expr inh = inhibitors of ATXN2 expression; Potency, µM (top dose mostly 57 µM), inactives show at the highest dose activity change, negative = inhibition, usual class: inhibitors; HEK-293 ATXN2-luciferase reporter, luminescence, 24 h; 0.72% of 360,000 active; AID 1745845; further: potency means the concentration at half of the fitted maximal effect; on the % scale 0 is the no-effect control and ±100 the full control effect; nearly all actives have a fitted effect of over 55% in size
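ATXN2-luciferase reporter cells (luciferase flanked by upstream and downstream ATXN2 gene portions) were treated 24 h at 37 °C with compounds at up to 57 uM. SteadyGlo luminescence gave expression; GF-AFC fluorescence gave viability.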
D3 antag = antagonists of human D3 dopamine receptor | P35462 | D3R cells, DiscoveRx beta-arrestin luminescence, antagonist mode; active compounds read low | max response, negative = inhibition, % | 2.5% of 360,000 active | AID 652054; in the data active means max response below about -50%; inconclusive means no clear call, values can overlap the other calls; further: on the % scale 0 is the no-effect control and ±100 the full control effect
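Cells plated overnight at 1500 cells/well, then exposed to library compounds with dopamine controls for 90 minutes at 37 degrees C. DiscoveRx reagent added for 30–60 minutes at room temperature; luminescence read, quantitative HTS format.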
S2 tox = viability counter-screen for ATXN expression inhibitors. S2 cells (HEK-293 line with an ATXN2-luciferase reporter) viability, CellTiter-Fluor protease fluorescence, 24 h. Potency, µM (highest dose often 56.7 µM), hits mostly cytotoxic. 0.49% of 400,000 active; further: potency means the concentration at half of the fitted maximal effect; nearly all actives have a fitted effect of over 40% in size
The depositor's hits bear a star; i = inactive; ? = inconclusive; . = not tested or not shown; [ ] = dose if it differs, or a comment. Compounds with a hit are over-represented: about 7% of the library has one in this group of screens. Unless noted, the call rests on the fitted dose curve; in most records, active means well fitted curve in the direction sought with a large enough effect; inconclusive means small, poorly fitted or top-dose-only effect, or another doubt; inactive means no such curve, though single readings can be large; an effect the other way counts as inactive or inconclusive.

SMILES	IL1B secr inh	Integrin act MD	D3 ag	ATXN2 expr inh	D3 antag	S2 tox
OCC1(CCc2ccccc2)CCN(Cc2cc(Cl)ccc2O)CC1	-84.8*	-10.9%	-14.3	-0.2%	-23.1	i
COc1ccc(-n2ncc3c(N4CCC(C(N)=O)CC4)ncnc32)cc1	12.1	13.2%[7.66 µM]	1.1	25.2%	-10.8	i
O=C(c1ccc(Oc2ccc([N+](=O)[O-])cc2Cl)cc1)N1CCCC1	0.0	-57.6%	4.4	?	8.8	i
O=[N+]([O-])c1ccccc1OCCCN1CCc2ccccc2C1	-9.7	-15.6%	-21.4	7.0%	-102.7*	i
COc1ccc(/C=C/C(=O)Nc2ccccc2C(N)=O)cc1S(=O)(=O)N1CCOCC1	-13.2	1.9%	4.0	-8.9%	0.0	i
CCOC(=O)c1c(NC(=O)C(C)N2CCN(S(=O)(=O)c3cccs3)CC2)sc2c1CCC(C)C2 (centres undefined)	2.1	26.0%	-2.7	-14.7%	-5.5	i
CCC(=O)N1CCN(c2ccccc2NC(=O)COc2cc(C)ccc2C(C)C)CC1	-94.6*	-16.9%	-9.3	?	1.4	i
C/C(=N\NC(=S)NC1CCCCC1)c1ccc(Cl)c(Cl)c1	15.7	24.8%	-3.9	8.8%	-12.6	i
COc1ccc(CNc2ncnc3c2[nH]c2cc(OC)c(OC)cc23)cc1	-94.5*	-1.8%	-8.3	?	-0.9	i
CCc1ccc2[nH]c3nc(SCC(=O)NNC(=O)c4ccc(C(C)(C)C)cc4)nnc3c2c1	-59.1*	17.9%	39.4*	?	24.4	?
CCCOc1ccc(C2c3c(oc4ccc(F)cc4c3=O)C(=O)N2CCc2ccc(OC)cc2)cc1 (centres undefined)	.	.	9.7	10.2%	.	i
Cc1ccc(C)c(N2CCN(C(=O)CCc3nc(-c4ccccc4C(F)(F)F)no3)CC2)c1	?	-25.8%	38.7*	-3.8%	108.2	i
Cc1cc2c(C)cc(=O)[nH]c2cc1NC(=O)CCl	-96.2*	-59.8%	3.0	.	11.4	11.2µM*
CSc1ccccc1OCc1cc(C(=O)N(C)Cc2ccc3nsnc3c2)no1	i	-4.5%	-1.9	69.7%	-10.1	i
COc1ccc(S(=O)(=O)N(CC(=O)N2CCC(C)CC2)c2ccc(C)cc2)cc1	.	.	-1.9	-11.0%	.	i
COc1cccc(N2CCN(c3ncnc4c3cnn4-c3ccc(C)cc3C)CC2)c1	-79.5*	-48.9%	38.8*	7.94µM*	-16.0	10µM*
C[C@]12c3[nH]c4cc(-c5ccco5)ccc4c3CCN1C(=O)[C@@H](CC(=O)NCCN1CCOCC1)C[C@@H]2C(=O)N1CCOCC1	-12.2	14.2%	10.5	-0.9%	6.8	i
CCNC(=O)C1(C)CCN1CCC(=O)c1ccc(Br)cc1 (centres undefined)	0.0	.	73.0*	-8.2%	0.0	i
CCOc1ccc(NC(=O)NCCN2CCN(c3ccccc3F)CC2)cc1	?	-4.4%	8.0	1.1%	-69.2*	i
COc1cc(C(C)=O)ccc1OCC(O)CN1CCN(c2ccc(C)c(C)c2)CC1 (centres undefined)	8.9	-10.5%	-7.6	-2.5%	-52.2*	i
COc1cc(/C=N/NC(=O)Cn2cnc3c2c(=O)n(C)c(=O)n3C)ccc1O	48.7	14.6%	1.6	-13.2%	2.8	i
O=C(CCBr)N1CCN(C(=O)CCBr)CC1	.	.	-18.6	1.2%	.	i
O=C(/C=C/c1cn(-c2ccccc2)nc1-c1cccnc1)c1ccco1	-95.9*	-76.0%	-7.4	?	-27.0	?
COc1cccc(C2Nc3ccc4ccccc4c3C3=C2C(=O)CCC3)c1O (centres undefined)	27.3	25.2%	4.8	-38.7%	-8.8	i
O=C(CSc1nc(-c2cccs2)nc2cc(=O)[nH]n12)Nc1ccc(F)cc1	.	.	23.8	7.5%	.	i
SMILES	IL1B secr inh	Integrin act MD	D3 ag	ATXN2 expr inh	D3 antag	S2 tox
CC1(C)CC(C(CCN(Cc2ccccc2)C(=O)c2ccco2)c2ccc(F)cc2)CCO1 (centres undefined)	-52.2*	8.1%	47.8*	?	34.6	?
COc1ccccc1C(=O)C1CCCN(Cc2ccc(Oc3ncccn3)cc2)C1 (centres undefined)	-19.8	-24.2%	-15.9	-8.5%	0.0	i
CCN1CCN(CCCNC(=O)c2ccc3c(c2)NC(=O)/C(=C\c2cccc(C)c2)S3)CC1	-86.7*	-87.8%	-0.5	.	-4.8	?
CC(=O)c1ccc(N(CC(=O)NC2CCS(=O)(=O)C2)S(=O)(=O)c2ccc(Cl)cc2)cc1 (centres undefined)	-9.2	28.3%	-7.9	.	-25.8	i
CCCOc1ccc(CNC(=O)c2ccc3c(c2)N(CC)CCS3)cc1	-22.4	-12.9%	-13.7	-14.2%	-65.1*	?
COC(=O)[C@@H]1C[C@@]2(O)[C@@H](O)[C@@H](O)[C@@H](O)C[C@H]2N1Cc1ccc(Cl)cc1	18.3	-16.1%	4.8	5.1%	8.4	i
O=[N+]([O-])c1cccc(/C=N/Nc2nc(N3CCOCC3)nc(N3CCOCC3)n2)c1	-0.8	-15.6%	0.7	-0.1%	19.8	i
CCOC(=O)c1sc(N)c(C#N)c1COC(=O)CNC(=O)c1cc(OC)c(OC)c(OC)c1	6.0	1.7%[7.66 µM]	0.8	0.5%	-18.7	i
Cc1cc(O)c(C(C)C)cc1N=Cc1ccccc1[N+](=O)[O-]	-14.8	-28.6%	-12.1	17.8µM*	-25.6	?
N=c1c(C(=O)NCc2ccccc2)cc2c(=O)n3ccccc3nc2n1CCCN1CCOCC1	1.9	-23.0%	-2.2	-18.8%	0.9	i
O=[N+]([O-])c1ccc(C(O)C23CN4CN(CN(C4)C2)C3)cc1 (centres undefined)	-18.1	20.3%	4.9	-10.6%	-68.5*	i
CSc1ccc(C(O)c2ncc(-c3cccc(OCc4ccccc4)c3)[nH]2)cc1 (centres undefined)	-15.0	.	4.7	-19.5%	30.2	?
Cc1nc2c(cnn2-c2ccccc2)c(=O)n1/N=C/c1ccccc1	-18.2	10µM*	11.9	28.8%	22.3	i
CCOC(=O)C1CCN(c2ncnc3c2cnn3-c2ccc(OC)cc2)CC1	17.5	4.5%	32.9*	-38.3%	16.6	i

High-throughput results deposited in PubChem BioAssay by National Center for Advancing Translational Sciences (NCATS).
